Measured values: ChEMBL document CHEMBL3433997, “St. Jude Leishmania screening dataset” (2016)

Columns and labels:
Format in all cases: functional
[1] = target: Solute carrier family 2, facilitated glucose transporter member 1 (Homo sapiens) (UniProt P11166); experiment: ST_JUDE_LEISH: Cytotoxicity at 2uM final concentration against transgenic Leishmania Mexicana promastigotes LmGLUT1 that are glucose transport deficient and complemented with the human glucose transporter GLUT1. Activity is measured by DNA content using SYBR green in vitro
[2] = target: Hexose transporter 1 (Plasmodium falciparum) (UniProt O97467); experiment: ST_JUDE_LEISH: Cytotoxicity at 2uM final concentration against transgenic Leishmania Mexicana promastigotes LmPfHT that are glucose transport deficient and complemented with the Plasmodium falciparum hexose transporter. Activity is measured by DNA content using SYBR green in vitro
[3] = target: Glucose transporter (Leishmania mexicana) (UniProt O61059); experiment: ST_JUDE_LEISH: Cytotoxicity at 2uM final concentration against transgenic Leishmania Mexicana promastigotes LmGT2 that are glucose transport deficient and complemented with the L. Mexicana glucose transporter 2. Activity is measured by DNA content using SYBR green in vitro

Sequence of Solute carrier family 2, facilitated glucose transporter member 1 (Homo sapiens) (P11166 whole entry): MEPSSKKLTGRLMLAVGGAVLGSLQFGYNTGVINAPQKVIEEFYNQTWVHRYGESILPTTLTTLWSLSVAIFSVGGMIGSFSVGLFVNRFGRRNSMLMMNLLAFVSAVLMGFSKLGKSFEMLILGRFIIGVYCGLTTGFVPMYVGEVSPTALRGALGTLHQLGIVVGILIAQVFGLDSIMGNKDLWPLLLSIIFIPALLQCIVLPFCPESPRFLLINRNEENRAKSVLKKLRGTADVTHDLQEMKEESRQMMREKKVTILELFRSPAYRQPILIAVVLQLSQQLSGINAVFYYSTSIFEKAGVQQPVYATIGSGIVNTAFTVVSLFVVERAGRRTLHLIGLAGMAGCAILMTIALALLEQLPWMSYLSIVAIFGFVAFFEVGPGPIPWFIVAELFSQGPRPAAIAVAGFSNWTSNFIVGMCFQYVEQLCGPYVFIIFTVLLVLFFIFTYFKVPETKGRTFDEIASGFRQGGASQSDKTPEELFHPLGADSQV

`Cc1ccccc1N1CCN(c2ccc(C(=O)NC3CC3)cn2)CC1` was tested, and the inhibition [1] was 10.9%, the inhibition [2] was 8.46% and the inhibition [3] was 4.25%.

For `COc1cccc(C2CCN(CCN3CCC(NC(=O)c4ccc(-c5ccc(Cl)cc5)cc4)CC3)CC2)c1`, the inhibition [1] was -0.82%, the inhibition [2] was 0.69% and the inhibition [3] was 1.81%.

With `NC(=O)C1CCN(Cc2ccc(-c3ccc(-c4nc5cc(C(F)(F)F)ccc5[nH]4)s3)cc2)CC1` the inhibition [1] was 4.68%, the inhibition [2] was 3.12% and the inhibition [3] was 4.69%.

In the case of `COc1ccc2ncc(F)c(CCN3CCC(NCc4cnc5c(c4)NC(=O)CS5)CC3)c2c1`, the inhibition [1] is reported as 1.52%, the inhibition [2] is reported as 2.49% and the inhibition [3] is reported as 2.03%.

Compound `CC1CN(Cc2ccc(-c3ccc(-c4nc5cc(F)ccc5[nH]4)cc3)cc2)CC(C)O1` (configuration not stated) has an inhibition [1] of 6%, an inhibition [2] of 6.63% and an inhibition [3] of 3.77%.

`COc1ccc(CN(C)CC(O)COc2ccc(NC(=O)c3cccc4c(=O)c5cccc(OC)c5[nH]c34)cc2)cc1OC` (configuration not stated) was tested, and the inhibition [1] was 7.62%, the inhibition [2] was 3.04% and the inhibition [3] was 3.9%.

`COc1cc(OC)c(NC(=O)Nc2ccnc3ccccc23)cc1Cl` showed an inhibition [1] of 9.23%, an inhibition [2] of 8.9% and an inhibition [3] of 5.83%.

In the case of `Cn1nc(-c2ccc(Cl)cc2)c2cc(C(=O)NCCN3CCOCC3)sc21`, the inhibition [1] is reported as -0.16%, the inhibition [2] is reported as 1.5% and the inhibition [3] is reported as -0.52%.

`Cc1cc(-c2nc3ccc(CN4CCN(C)CC4)cc3[nH]2)nn1Cc1cc(Cl)ccc1OCc1ccccc1` gave an inhibition [1] of 3.84%, an inhibition [2] of 3.27% and an inhibition [3] of 2.54%.

Work on `c1ccc(-c2ccc(-c3csc(Nc4ccncc4)n3)cc2)cc1` yielded an inhibition [1] of 0.44%, an inhibition [2] of 1.9% and an inhibition [3] of 1.13%.

With `Cc1cnc(NCC2CCCCC2)nc1N[C@@H](CO)C(=O)Nc1ccccc1` the inhibition [1] was 1.68%, the inhibition [2] was 2.03% and the inhibition [3] was -0.71%.

With `Cc1ccc(C(NC(=O)Cc2ccccc2)c2ccc3cccnc3c2O)cc1` (configuration not stated) the inhibition [1] was 8.52%, the inhibition [2] was 22.8% and the inhibition [3] was 0.77%.

Work on `Cc1cc(N[C@@H](Cc2ccccc2)C(=O)NCc2cccc(F)c2)nc(NCC2CCCCC2)n1` yielded an inhibition [1] of -0.17%, an inhibition [2] of 2.51% and an inhibition [3] of -1.9%.

`COc1ccc(C2CCN(CCCCNC(=O)c3ccc(NC(=O)c4ccc(Cl)cc4)cc3)CC2)c(OC)c1` was tested, and the inhibition [1] was 6.64%, the inhibition [2] was 5.21% and the inhibition [3] was 3.22%.

Compound `O=C(NCc1ccc(Cl)c(Cl)c1)c1cc(CNC2CCNCC2)ccc1O` has an inhibition [1] of 0.91%, an inhibition [2] of 5.71% and an inhibition [3] of 2.11%.

Compound `O=C(Nc1ccc(Cl)cc1)OCCn1nnnc1C(c1ccc(Cl)cc1)N1CCOCC1` (configuration not stated) has an inhibition [1] of 2.79%, an inhibition [2] of 0.7% and an inhibition [3] of 2.38%.

`CCN(CC)CC(O)c1cc(-c2ccc(C)cc2)nc2c(C)cc(C)cc12` (configuration not stated) was tested, and the inhibition [1] was 3.3%, the inhibition [2] was 3.65% and the inhibition [3] was -1.02%.

Compound `Cc1cc2nc(-c3ccc(C(=O)NCc4cccc(C(F)(F)F)c4)cc3)[nH]c2cc1C` has an inhibition [1] of -0.3%, an inhibition [2] of -2.94% and an inhibition [3] of -2.9%.

`Cc1cnc(-c2ccc(NC(=O)N3CCc4cc5nccc(N6CCN7CCC[C@H]7C6)c5cc43)c3ccccc23)o1` was tested, and the inhibition [1] was 3.29%, the inhibition [2] was 3.79% and the inhibition [3] was 4.04%.

With `COc1cc(-c2ccc3c(-c4ccc(C(=O)N5CCN(C)CC5)cc4)n[nH]c3n2)cc(OC)c1OC` the inhibition [1] was 0.99%, the inhibition [2] was 1.78% and the inhibition [3] was 5.3%.

`Cc1nc(Nc2ccncc2)cc(-c2ccncc2)n1` was tested, and the inhibition [1] was 0.59%, the inhibition [2] was 4.18% and the inhibition [3] was 2.92%.

For `O=C(Nc1cccc(C2=NCCN2)c1)Nc1cccc(C2=NCCN2)c1`, the inhibition [1] was 1.69%, the inhibition [2] was 5.37% and the inhibition [3] was 1.1%.

With `COc1ccc(O)c(C(=O)NCCc2ccc(OC)c(-c3ccc(C(C)(C)C)cc3)c2)c1` the inhibition [1] was 4.08%, the inhibition [2] was 5.01% and the inhibition [3] was 4.69%.

`Cc1nc(C)n(CC(=O)Nc2cccc(-c3cccc(-c4nc5cc(C(F)(F)F)ccc5[nH]4)c3)c2)n1` gave an inhibition [1] of 10.2%, an inhibition [2] of 9.76% and an inhibition [3] of 7.09%.

`OCCn1c(CNCCCNc2nc3ccccc3[nH]2)cc2c(Cl)cc(Cl)cc21` gave an inhibition [1] of 82%, an inhibition [2] of 88.2% and an inhibition [3] of 80.5%.

`O=C(OCC1CCN(Cc2ccccc2)C1)c1ccc(Cl)cc1` (configuration not stated) gave an inhibition [1] of 0.47%, an inhibition [2] of 1.6% and an inhibition [3] of 2.14%.

`COc1cccc(Cc2c(C)nc3nc(N)nc(N)c3c2C)c1` showed an inhibition [1] of -0.08%, an inhibition [2] of 1.04% and an inhibition [3] of -0.24%.

For `COc1ccc2c(N/N=C/c3cccc([N+](=O)[O-])c3)ccnc2c1`, the inhibition [1] was -2.24%, the inhibition [2] was -3.16% and the inhibition [3] was -0.29%.

`O=C(Nc1cccc(-c2cccc(-c3nc4ccccc4[nH]3)c2)c1)Nc1ccc(Cl)c(Cl)c1` showed an inhibition [1] of 6.2%, an inhibition [2] of 6.7% and an inhibition [3] of 7.6%.

`COc1cc(NCCCCCNc2cc(Cl)nc3ccccc23)nc2ccccc12` showed an inhibition [1] of 1.24%, an inhibition [2] of 2.23% and an inhibition [3] of 2.29%.

Compound `CCC(C)(C)C1CCc2nc(N)nc(N)c2C1` (configuration not stated) has an inhibition [1] of 67%, an inhibition [2] of 71.9% and an inhibition [3] of 56.1%.

Compound `CC1CN(Cc2ccc(-c3cccc(-c4nc5cc(F)ccc5[nH]4)c3)cc2)CC(C)O1` (configuration not stated) has an inhibition [1] of 1.55%, an inhibition [2] of 7.65% and an inhibition [3] of 2.46%.

`O=C(Nc1cccnc1)c1cc(C(=O)Nc2cccnc2)cc([N+](=O)[O-])c1` was tested, and the inhibition [1] was 0.86%, the inhibition [2] was 3.44% and the inhibition [3] was 0.83%.

`Fc1ccc(CNc2nc(-c3ccc(F)c(C(F)(F)F)c3)n(-c3cccc(C(F)(F)F)c3)n2)cc1` gave an inhibition [1] of 4.39%, an inhibition [2] of 5.8% and an inhibition [3] of 3.42%.

With `Cc1cccc(OC(C)C(=O)Nc2cc(C(F)(F)F)ccc2N2CCOCC2)c1` (configuration not stated) the inhibition [1] was 2.38%, the inhibition [2] was 3.02% and the inhibition [3] was 6.44%.

With `Cc1cc(Nc2ncc3c(n2)N(C2CCC2)CC3)ccc1N1CCN(C)CC1` the inhibition [1] was 0.65%, the inhibition [2] was 1.15% and the inhibition [3] was 1.26%.

For `Cc1cc(C)c2oc(-c3cccc(NC(=O)c4ccc([N+](=O)[O-])o4)c3C)nc2c1`, the inhibition [1] was 11.4%, the inhibition [2] was 10.4% and the inhibition [3] was 1.45%.

For `CC(C)C1c2ccc(O)cc2CC2C(=O)N(C3CCCCC3)C(=O)N21` (configuration not stated), the inhibition [1] was -1.04%, the inhibition [2] was -1% and the inhibition [3] was -0.94%.

With `O=S(=O)(c1ccccc1)n1ccc2cc(Nc3ncnc4cc(C#C[C@H]5CCCN5)sc34)ccc21` the inhibition [1] was 2.91%, the inhibition [2] was 2.14% and the inhibition [3] was -0.2%.

For `COc1ccc2nccc([C@@H](O)CN3CCC(NC[C@H](Cc4ccccc4)NC(=O)OC(C)(C)C)CC3)c2c1`, the inhibition [1] was 3.73%, the inhibition [2] was 2.02% and the inhibition [3] was 2.75%.

In the case of `COc1cccc2cc(C(=O)N[C@@H](CC(C)C)C(=O)N[C@H](/C=N/NC(=O)N3CCN(C)CC3)CCc3ccccc3)oc12`, the inhibition [1] is reported as 9.32%, the inhibition [2] is reported as 11.9% and the inhibition [3] is reported as 8.39%.

For `COc1cc(Nc2nc(N)c3cc(OC)c(OC)cc3n2)cc(OC)c1`, the inhibition [1] was 6.58%, the inhibition [2] was 5.6% and the inhibition [3] was 3.12%.

With `CS(=O)(=O)Cc1ccc(Nc2nccc(-c3c(-c4cccc(C(=O)Nc5c(F)cccc5F)c4)nn4ccccc34)n2)cc1` the inhibition [1] was 21.4%, the inhibition [2] was 10.2% and the inhibition [3] was 2.15%.

With `CCc1c(CCNCCCCCCNCCc2ccc3c(c2C)OCO3)ccc2c1OCO2` the inhibition [1] was 8.6%, the inhibition [2] was 5.13% and the inhibition [3] was 10.6%.

Work on `CC(Nc1ccnc2cc(Cl)ccc12)c1ccc(S(N)(=O)=O)cc1` (configuration not stated) yielded an inhibition [1] of -1.53%, an inhibition [2] of 1.3% and an inhibition [3] of 2.92%.

Work on `N#Cc1ccc(C(=O)NC2CCN(CCCCCNC(=O)/C=C/c3ccc(Cl)c(Cl)c3)CC2)cc1` yielded an inhibition [1] of 0.08%, an inhibition [2] of 1.46% and an inhibition [3] of -1.31%.

`O=C(NC1CC1)C1CCN(Cc2cc3ccccc3n2Cc2ccc(Cl)cc2)CC1` was tested, and the inhibition [1] was -2.52%, the inhibition [2] was -1.61% and the inhibition [3] was -1.79%.

Compound `CS(=O)(=O)N(c1ccccc1)c1cc(C(=O)N[C@@H](Cc2ccccc2)[C@H](O)CNC2CCCCC2)cc(N2CCCC2=O)c1` has an inhibition [1] of 1.9%, an inhibition [2] of 1.63% and an inhibition [3] of 0.49%.

For `O=C(Nc1cccc(C(F)(F)F)c1)c1cc([N+](=O)[O-])cc2cn[nH]c12`, the inhibition [1] was 6.35%, the inhibition [2] was 5.74% and the inhibition [3] was 1.24%.
